# From PubChem BioAssay (NCATS)
# Several values for one entry are separate records, joined by “and”; a condition that tells them apart may be missing. Equal values may be shown once. Results filed as inconclusive are left out. Activity calls are given as the source filed them. Unless noted, the call rests on the fitted dose curve; in most records, active means well fitted curve in the direction sought with a large enough effect; inconclusive means small, poorly fitted or top-dose-only effect, or another doubt; inactive means no such curve, though single readings can be large; an effect the other way counts as inactive or inconclusive.
# Key:
# [1] = qHTS for Activators of Parkin Expression: LOPAC Validation Assay (NLuc Reporter) (AID 720572)
# Summary of the method: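 NLuc signal, read 10 min after reagent and following a prior FLuc read, is normalized to DMSO (0) and positive controls (100%). Cells: neuronal Parkin-promoter coincidence reporter line; compounds tested 7-point, 24 h, 37 C, 5% CO2.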
# [2] = qHTS for Activators of Parkin Expression: LOPAC Validation Assay (FLuc Reporter) (AID 720573; further: potency means the concentration at half of the fitted maximal effect)
# Summary of the method: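 FLuc luminescence read-out from a neuronal line expressing a Parkin-promoter-driven coincidence reporter. Cells treated 24 h at 37 C, 5% CO2 with compounds at 7 concentrations; signal increase normalized to DMSO and positive control.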
# [3] = qHTS assay for small molecule agonists of the antioxidant response element (ARE) signaling pathway measured by Nrf2-dependant transcriptional activity (AID 720636; active means well fitted curve in the direction sought with a large enough effect in the repeat runs; an effect the other way counts as inactive or inconclusive;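 further: HepG2 cells with an ARE-driven luciferase reporter; % of control where 0% means no effect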)
# Summary of the method: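 We exposed ARE-luc HepG2 cells, seeded in assay medium with 1% dialyzed FBS and allowed 6 hr to adhere, to test compounds overnight (16 hr, 37 C) before measuring luciferase with ONE-Glo.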
# [4] = qHTS assay for small molecule antagonists of the retinoid-related orphan receptor gamma (ROR-gamma) signaling pathway - cell viability counter screen (AID 720652; active means well fitted curve in the direction sought with a large enough effect in the repeat runs; an effect the other way counts as inactive or inconclusive;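 further: CHO reporter cells with doxycycline-induced ROR-gamma expression; compound exposure lasted 16 hr before ATP read; on the % scale 0 is the no-effect control and ±100 the full control effect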)
# Summary of the method: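 CHO RORE-LUC/TET-ROR line, 1,000 cells/well, 37 C 5% CO2 5 hr; cpd or DMSO + doxycycline induction, 16 hr. CellTiter-Glo, 30 min RT, luminescence = ATP content.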
# [5] = qHTS assay for small molecule agonists of the antioxidant response element (ARE) signaling pathway measured by Nrf2-dependant transcriptional activity - cell viability counter screen (AID 720653; active means well fitted curve in the direction sought with a large enough effect in the repeat runs; an effect the other way counts as inactive or inconclusive; further: on the % scale 0 is the no-effect control and ±100 the full control effect); settings: ARE-bla HepG2 viability, CellTiter-Glo ATP luminescence, 16 h; max response: stronger effect = lower value
# Summary of the method: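 ARE-bla HepG2 cells treated with compounds for 16 h at 37C; this counter screen measures viability as intracellular ATP by CellTiter-Glo luminescence after 30 min at room temperature.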
# [6] = molecular target: T1, Hexokinase-4 (Homo sapiens) + Glucokinase regulatory protein (Homo sapiens) (UniProt P35557+Q14397); assay: qHTS assay for inhibitors of recombinant human GCK-GKRP interaction: ADP-Glo assay (AID 743206);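 further: plate controls were DMSO plus enzyme for no effect and no enzyme for full effect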
# Summary of the method: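 Pin-transferred compounds meet a 15 nM GST-GCK/15 nM FLAG-GKRP/2 uM S6P mix (dispense concentrations). ATP is then added to 0.4 mM final with 5 mM glucose, and the reaction runs 60 min at room temperature. ADP is quantified luminescently.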
# [7] = molecular target: T1, Hexokinase-4 (Homo sapiens) + Glucokinase regulatory protein (Homo sapiens); assay: qHTS assay for inhibitors of recombinant human GCK-GKRP interaction: HTRF assay (AID 743207);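 further: 0% = DMSO with GCK present and -100% = DMSO wells lacking GCK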
# Summary of the method: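 HTRF read-out (ex 320 nm; 615/665 nm emission) after 60 min RT equilibration of 5 nM GST-GCK, 5 nM FLAG-GKRP, 2 uM S6P, compound and anti-FLAG/anti-GST detection antibodies; signal normalized between DMSO wells with and without GCK.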
# [8] = qHTS Assay for Identifying Gametocytocidal Compounds (AID 743244);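 further: on the % scale 0 is the no-effect control and ±100 the full control effect; actives lower the fluorescent signal which means gametocytes are killed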; settings: P. falciparum 3D7 stage III-V gametocytes, alamarBlue, 72 h; max response: stronger effect = lower value
# Summary of the method: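 Stage III-V P. falciparum 3D7 gametocytes, 20,000 per well, were exposed to compounds for 72 h at 37C, 5% CO2. AlamarBlue was then added for 24 h and viability was read as fluorescence at Ex 525/Em 598 nm.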
# [9] = qHTS assay for cell viability of HEK293 cells (AID 743288); settings: ATP luminescence (CellTiter-Glo), 18 h; max response: stronger effect = lower value; further: nearly all actives have a fitted effect of over 50% in size; further: potency means the concentration at half of the fitted maximal effect; on max response: on the % scale 0 is the no-effect control and ±100 the full control effect
# Summary of the method: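 ATP luminescence (CellTiter-Glo) reports metabolically competent cell number after parental HEK293 cells, 2,000/well, were treated with DMSO-dissolved compounds for 18 h at 37 C; reagent incubation 30 min, room temperature.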
# [10] = qHTS assay for cell viability of the p53RE-bla HCT-116 cell line (AID 743292); further: on the % scale 0 is the no-effect control and ±100 the full control effect; nearly all actives have a fitted effect of over 55% in size
# Summary of the method: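 In this qHTS counter-screen, metabolically competent p53RE-bla HCT-116 cells were counted via their ATP content. Compounds were applied for 16 h at 37 C and luciferase-coupled luminescence was measured.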
# [11] = qHTS profiling of the MIPE4 collection as inhibitors of Plasmodium falciparum (DD2) proliferation (AID 743345; call rule not given here); settings: P. falciparum Dd2 in erythrocytes, SYBR Green DNA, 72 h; at 28.5 µM (top of the series) unless noted
# Summary of the method: (§1)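 Parasite DNA was quantified by SYBR Green I fluorescence (ex 485, em 535 nm) after overnight lysis in saponin/Triton buffer at room temperature. Cultures at 0.3% parasitemia and 2.5% hematocrit were first exposed to compound for 72 h at 37 C; signals were normalised to artemisinin (0.29 uM) and vehicle wells.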
# [12] = High-throughput drug toxicity screening in the BPDCN cell line Gen2.2 (AID 1224824; call rule not given here;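 further: cells exposed to compounds for 48 h before reading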); settings: Gen2.2 BPDCN cells; at 45.8 µM (top of the series) unless noted
# Summary of the method: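 CellTiter-Glo luminescence after 48 h compound exposure of Gen2.2 cells; percent activity set with DMSO as 100% and bortezomib (9.2 uM final) as 0%. Cells seeded at 500 per well, RPMI + 10% FBS, 37 °C.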
# [13] = qHTS for compounds that reverse cellular toxicity of Amyloid beta (A-beta) peptide in yeast: LOPAC Validation Assay (AID 720559);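 further: plate controls were DMSO for no effect and equimolar ferric chloride plus clioquinol rescue for full effect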
# Summary of the method: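 OD600 growth readout after 48 hr at 30 C; A-beta-toxic yeast plus pinned compounds in medium. Normalization: DMSO = negative, equimolar FeCl3 + clioquinol = positive.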
# [14] = molecular target: T1, Hexokinase-4 (Homo sapiens) + Glucokinase regulatory protein (Homo sapiens); assay: qHTS assay for inhibitors of recombinant human GCK-GKRP interaction: Diaphorase-coupled assay (AID 743205)
# Summary of the method: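 Resorufin fluorescence (525/590 nm), read each minute over 30 min, reports GCK activity coupled via G6PDH and diaphorase. Reaction: 10 nM GST-GCK, 10 nM FLAG-GKRP, 5 mM glucose, 0.4 mM ATP, 0.15 mM NADP+, 0.1 mM resazurin.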
# [15] = qHTS profiling for inhibitors of Plasmodium falciparum (3D7) proliferation (AID 743322);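 further: infected erythrocytes exposed to compound for 72 h before lysis; 100% = DMSO vehicle wells and 0% = 0.29 µM artemisinin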; settings: P. falciparum 3D7 proliferation, at 28.7 µM (top of the series)
# Summary of the method: as §1
# [16] = qHTS profiling for inhibitors of Plasmodium falciparum (DD2) proliferation (AID 743323; call rule not given here); settings: at 28.7 µM (top of the series), lower = more inhibition
# Summary of the method: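 Parasite proliferation measured via DNA-dye fluorescence, as uninfected erythrocytes lack DNA. Cultures at 0.3% parasitemia and 2.5% hematocrit incubated 72 h with compound; signal scaled between vehicle and 0.29 uM artemisinin wells.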
# [17] = qHTS profiling of the MIPE4 collection as inhibitors of Plasmodium falciparum (3D7) proliferation (AID 743344; call rule not given here;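 further: scaled between DMSO vehicle wells and 0.29 µM artemisinin as full inhibition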); settings: P. falciparum 3D7 in erythrocytes, SYBR Green DNA fluorescence, 72 h; at 28.5 µM (top of the series) unless noted
# Summary of the method: as §1
# [18] = qHTS profiling of the MIPE4 collection as inhibitors of Plasmodium falciparum (DD2) proliferation (Rep 2) (AID 743346; call rule not given here); settings: P. falciparum Dd2 in erythrocytes, SYBR Green DNA, 72 h; at 28.5 µM (top of the series) unless noted
# Summary of the method: as §1
# [19] = qHTS profiling of the MIPE4 collection as inhibitors of Plasmodium falciparum (HB3) proliferation (AID 743347; call rule not given here;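 further: plate controls were DMSO vehicle wells for no effect and artemisinin wells for full effect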); settings: P. falciparum HB3 in erythrocytes, SYBR Green DNA, 72 h; at 28.5 µM (top of the series) unless noted
# Summary of the method: as §1
# [20] = qHTS profiling for inhibitors of Plasmodium falciparum (HB3) proliferation (AID 743324); settings: Plasmodium falciparum HB3 blood-stage proliferation; at 28.7 µM (top of the series);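 further: 100% = DMSO vehicle wells and 0% = artemisinin-treated control wells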
# Summary of the method: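 SYBR Green fluorescence (485 ex/535 em) of lysed cultures, incubated overnight at room temperature in the dark, quantifies parasite DNA. Infected erythrocytes at 0.3% parasitemia and 2.5% hematocrit were exposed 72 h; values normalized to DMSO and 0.29 uM artemisinin controls.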
# T1 sequence (P35557 whole entry, looked up): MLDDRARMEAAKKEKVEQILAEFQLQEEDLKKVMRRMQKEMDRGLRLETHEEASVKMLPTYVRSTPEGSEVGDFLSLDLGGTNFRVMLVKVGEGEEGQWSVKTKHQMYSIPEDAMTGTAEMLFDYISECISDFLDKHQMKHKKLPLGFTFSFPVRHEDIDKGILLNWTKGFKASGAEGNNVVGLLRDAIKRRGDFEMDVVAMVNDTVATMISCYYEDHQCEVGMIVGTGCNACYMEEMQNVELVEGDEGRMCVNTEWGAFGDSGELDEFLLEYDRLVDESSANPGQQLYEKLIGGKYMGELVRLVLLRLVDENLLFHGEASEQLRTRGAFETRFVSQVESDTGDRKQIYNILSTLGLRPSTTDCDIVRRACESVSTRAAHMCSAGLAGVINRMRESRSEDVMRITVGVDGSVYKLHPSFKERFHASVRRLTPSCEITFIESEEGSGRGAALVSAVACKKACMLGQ
# T1 sequence (Q14397 whole entry, looked up): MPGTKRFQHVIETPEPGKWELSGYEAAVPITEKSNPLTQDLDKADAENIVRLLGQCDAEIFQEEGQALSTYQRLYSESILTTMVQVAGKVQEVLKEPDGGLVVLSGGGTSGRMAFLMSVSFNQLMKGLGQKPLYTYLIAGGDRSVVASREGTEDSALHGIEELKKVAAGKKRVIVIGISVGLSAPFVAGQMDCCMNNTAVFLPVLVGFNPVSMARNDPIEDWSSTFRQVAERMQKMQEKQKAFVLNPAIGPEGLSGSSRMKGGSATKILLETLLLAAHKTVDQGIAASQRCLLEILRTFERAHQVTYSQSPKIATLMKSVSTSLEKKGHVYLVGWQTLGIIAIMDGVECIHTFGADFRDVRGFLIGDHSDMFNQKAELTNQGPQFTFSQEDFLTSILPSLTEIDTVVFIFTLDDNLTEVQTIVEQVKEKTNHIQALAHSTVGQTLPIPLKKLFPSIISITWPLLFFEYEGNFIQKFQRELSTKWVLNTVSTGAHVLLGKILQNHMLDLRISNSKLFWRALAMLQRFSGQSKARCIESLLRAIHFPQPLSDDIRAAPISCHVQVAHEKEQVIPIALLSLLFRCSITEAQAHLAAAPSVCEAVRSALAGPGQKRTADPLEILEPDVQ
smiles,measurement,setting,value
O=c1[nH]cc(F)c(=O)[nH]1,outcome,[1],inactive
same,Potency,[2],inactive
same,outcome,[3],inactive
same,Potency,[4],inactive
same,max response,[5],-3.42% (inactive)
same,Potency,[6],inactive
same,Potency,[7],inactive
same,max response,[8],14.8% (inactive) and 3.27% (inactive)
same,max response,[9],-0.211% (inactive)
same,Potency,[10],inactive
same,"parasite growth remaining, % of DMSO control (lower = more inhibition)",[11],18.8%
same,"cell viability, % of control (lower = more cytotoxic)",[12],118%
Cn1ccc2cc3c(cc21)CCN3C(=O)Nc1cccnc1,outcome,[13],inactive
same,outcome,[1],inactive
same,Potency,[14],inactive
same,Potency,[6],inactive
same,Potency,[7],inactive
same,max response,[8],16% (inactive) and 23.5% (inactive)
same,remaining parasite growth % (stronger effect = lower value),[15],25%
same,"activity, percent of control",[16],23%
same,"parasite growth, % of DMSO control",[17],23.4%
same,"parasite growth, % of control (lower = inhibition)",[18],13.8%
same,"growth, % of control",[19],56%
same,"cell viability, % of control (lower = more cytotoxic)",[12],100%
O=c1c(O)c(-c2ccc(O)c(O)c2)oc2cc(O)cc(O)c12,outcome,[13],inactive
same,Potency,[14],inactive
same,Potency,[6],inactive
same,Potency,[7],inactive
same,remaining parasite growth % (stronger effect = lower value),[15],26.9% and 12.7%
same,"activity, percent of control",[16],8.52% and 5.2%
same,"remaining proliferation (% of control), lower = more inhibition",[20],1.74% and 5.43%
same,"parasite growth, % of DMSO control",[17],12.8%
same,"parasite growth, % of control (lower = inhibition)",[18],9.46%
same,"growth, % of control",[19],11.6%
same,"cell viability, % of control (lower = more cytotoxic)",[12],108%
O=C(Nc1ccc([N+](=O)[O-])cc1Cl)c1cc(Cl)ccc1O,outcome,[3],inactive
same,Potency,[6],inactive
same,Potency,[7],inactive
same,Potency,[9],7.08 µM (active)
same,"parasite growth, % of DMSO control",[17],5.14%
same,"parasite growth remaining, % of DMSO control (lower = more inhibition)",[11],6.45%
same,"parasite growth, % of control (lower = inhibition)",[18],6.93%
same,"growth, % of control",[19],3.45%
same,"cell viability, % of control (lower = more cytotoxic)",[12],10.1%
COc1ccc2c(c1)c(CC(=O)O)c(C)n2C(=O)c1ccc(Cl)cc1,outcome,[13],inactive
same,Potency,[2],inactive
same,outcome,[3],inactive
same,Potency,[4],inactive
same,max response,[5],1.73% (inactive) and -1.81% (inactive)
same,Potency,[6],inactive
same,Potency,[7],inactive
same,max response,[8],2.39% (inactive) and 17.2% (inactive)
same,max response,[9],11.9% (inactive) and -6.39% (inactive)
same,Potency,[10],inactive
same,"parasite growth, % of DMSO control",[17],55.7%
same,"parasite growth remaining, % of DMSO control (lower = more inhibition)",[11],103%
same,"parasite growth, % of control (lower = inhibition)",[18],127%
same,"growth, % of control",[19],83.6%
same,"cell viability, % of control (lower = more cytotoxic)",[12],127%
CC(C)NCC(O)COc1ccc(CCOCC2CC2)cc1 (configuration not stated),outcome,[13],inactive
same,outcome,[1],inactive
same,Potency,[2],inactive
same,Potency,[6],inactive
same,max response,[8],-0.0756% (inactive) and 27.3% (inactive)
same,"parasite growth, % of DMSO control",[17],77%
same,"parasite growth, % of control (lower = inhibition)",[18],46.9%
same,"growth, % of control",[19],57.9%
same,"cell viability, % of control (lower = more cytotoxic)",[12],88.1%
O=c1c(-c2ccc(O)cc2)coc2cc(O)cc(O)c12,outcome,[13],inactive
same,Potency,[2],8.2 µM (active)
same,max response,[5],0.177% (inactive) and -1.16% (inactive)
same,Potency,[14],inactive
same,Potency,[6],inactive
same,Potency,[7],inactive
same,max response,[8],20.7% (inactive) and 7.37% (inactive)
same,max response,[9],-13% (inactive) and -14.1% (inactive)
same,Potency,[10],inactive
same,"parasite growth, % of DMSO control",[17],72.2%
same,"parasite growth remaining, % of DMSO control (lower = more inhibition)",[11],88.4%
same,"parasite growth, % of control (lower = inhibition)",[18],57.2%
same,"growth, % of control",[19],31.8%
same,"cell viability, % of control (lower = more cytotoxic)",[12],55.3%
NC12CC3CC(CC(C3)C1)C2,outcome,[13],inactive
same,outcome,[1],inactive
same,Potency,[2],inactive
same,Potency,[6],inactive
same,Potency,[7],inactive
same,max response,[8],-8.46% (inactive)
same,"parasite growth, % of DMSO control",[17],11.2%
same,"parasite growth, % of control (lower = inhibition)",[18],25.9%
same,"growth, % of control",[19],4.58%
same,"cell viability, % of control (lower = more cytotoxic)",[12],60.9%
CN(CCOc1ccc(NS(C)(=O)=O)cc1)CCc1ccc(NS(C)(=O)=O)cc1,max response,[8],1.01% (inactive)
same,"parasite growth, % of DMSO control",[17],115%
same,"parasite growth, % of control (lower = inhibition)",[18],119%
same,"growth, % of control",[19],56.2%
same,"cell viability, % of control (lower = more cytotoxic)",[12],181%
CN1CCN(C2=Nc3cc(Cl)ccc3Nc3ccccc32)CC1,outcome,[13],inactive
same,outcome,[1],inactive
same,Potency,[2],inactive
same,max response,[8],-2.07% (inactive) and 20.9% (inactive)
same,"cell viability, % of control (lower = more cytotoxic)",[12],121%
